Compounds without any hit were thinned out: in the full panel of roughly 83,000, 20% have a hit.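 Plates (96-well) were seeded with cells, treated with compound at one concentration, and incubated for 48 hours before percent growth was determined.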 Calls of active or inactive are those of the source. Rule for the calls: active = growth percent below 10; inactive = the rest.

This assay deals with OVCAR-8 ovarian. Put plainly: NCI-60 one-dose screen, 48 h (100 = growth as untreated, 0 = no growth, -100 = all killed). Conditions: 10 µM unless noted.
As for `O=C(COc1ccc(/C=C2\SC(=O)NC2=O)cc1)Nc1ccc(C(=O)/C=C/c2cc3ccccc3nc2Cl)cc1`, the growth is 76.4% (inactive).

As to `CC(C)Sc1nc(NC2CC2)c(C#N)c(-c2ccccc2)n1`, the growth was 84.9% (inactive).

As to `O=C(COc1cccc2cccnc12)Nc1ccc(C(=O)/C=C/c2ccc(Cl)cc2)cc1`, the growth was 94.4% (inactive).

Turning to `Oc1ccc(CSc2nnc(-c3ccc(Br)cc3)n2-c2ccccc2)c2cccnc12`, the growth was 23.4% (inactive).

For `COc1ccccc1N1CCN(C2=NN=C(c3cccc(Cl)c3)c3ccccc3C2)CC1`, the growth is 13% (inactive).

Consider `O=C1/C(=C/c2ccc([N+](=O)[O-])cc2)SC(=Nc2ccccc2)N1Nc1ccccc1`, for which the growth is 50% (inactive).

For the compound `COc1ccc([C@H]2c3[nH]c4ccccc4c3C[C@@H]3C(=O)N(C4CCN(Cc5ccccc5)CC4)CC(=O)N23)c(OC)c1`, the growth was 88.7% (inactive).

On to `CC1OC(O[C@@H]2[C@H](O)C(CO)OC(O[C@H]3COC(O[C@H]4CC[C@]5(C)[C@H]6CC[C@]78OC[C@@]9(CCC(C)(C)C[C@H]97)[C@H](O)C[C@@]8(C)[C@]6(C)CC[C@H]5C4(C)C)[C@@H](OC4OC(CO)[C@@H](O)[C@@H](O)[C@@H]4O)[C@@H]3O)[C@H]2OC2OC[C@@H](O)[C@@H](O)[C@@H]2O)[C@@H](O)[C@@H](O)[C@H]1O` (some centres not stated), for which the growth was -69% (active).

As to `N#Cc1c(-c2cccs2)cc(-c2cnccn2)nc1SCC(=O)NNC(=S)Nc1ccc(F)cc1`, the growth was 104% (inactive).

On to `O=C1NC(=O)c2c1c1c3ccccc3ccc1c1[nH]c3ccccc3c21`, for which the growth is 6.43% (active).

Regarding `COc1ccc(-c2ccc3c4c(cccc24)C(=O)N(N2C(=O)c4cccc5cccc(c45)C2=O)C3=O)cc1`, the growth was 100% (inactive).

Consider `NS(=O)(=O)c1ccc(Nc2nc(N/N=C/c3ccc(C(F)(F)F)cc3)nc(Nc3ccccc3)n2)cc1`, for which the growth is 33% (inactive).

In the case of `COc1cc(CNC(=O)/C=C/c2ccccc2)ccc1OCC(=O)NO`, the growth was 98.2% (inactive).

On to `NS(=O)(=O)c1ccc(Nc2nc(N/N=C/c3ccc(F)cc3)nc(Nc3ccccc3)n2)cc1`, for which the growth is 29.4% (inactive).

Regarding `C=C1C(=O)O[C@@H]2C[C@@H](C)[C@H](OC)CC(=O)[C@](C)(OC(C)=O)C[C@H](OC(=O)/C(C)=C\C)[C@@H]12`, the growth was 59% (inactive).

Take `O=C(c1ccc(O)cc1)[C@@H]1[C@@H]2CCCN2[C@@]2(C(=O)N(C(=O)c3ccc(F)cc3)c3ccccc32)[C@H]1c1ccc(F)cc1`: the growth is 93.2% (inactive).

In the case of `Cc1ccc(-n2cc(/C=C/C(=O)c3ccc(S(C)(=O)=O)cc3)c(-c3ccc(S(C)(=O)=O)cc3)n2)cc1`, the growth is 97.5% (inactive).

For `Cc1ccc(Cc2cnc(NC(=O)/C(C#N)=C/c3ccc(-c4ccc(Cl)cc4)o3)s2)cc1`, the growth is 97.9% (inactive).

As to `C=C(C)C(=O)O[C@H]1C[C@@]2(C)OC(=CC2=O)/C(C)=C\[C@H]2OC(=O)C(=C)[C@H]12`, the growth is 4.8% (active).

Regarding `CCN(CC)CCN1C(=O)c2c(c3c4cc(Br)ccc4[nH]c3c3ccc4ccccc4c23)C1=O`, the growth was -58.2% (active).

As to `Oc1ccc(CSc2nnc(-c3ccc(Oc4ccccc4)cc3)o2)c2cccnc12`, the growth is 24.2% (inactive).

Take `O=C1c2c(c3c4cccnc4[nH]c3c3ccc4ccccc4c23)C(=O)N1CCN1CCOCC1`: the growth was 47.2% (inactive).

`O=c1[nH]c(CCl)nc2c1cnn2-c1ccccc1`: the growth is 104% (inactive).

On to `C=C1C(=O)O[C@@H]2/C=C(/C)C3=CC(=O)[C@@](C)(C[C@H](OC(=O)/C(C)=C\C)[C@@H]12)O3`, for which the growth was 8.15% (active).

As to `O=C1CC2(CCOCC2)Oc2ncccc21`, the growth is 90.9% (inactive).

Turning to `O=C(Nc1ccc(F)cc1)c1cc(-c2ccc(F)cc2F)ccc1O`, the growth is 7.54% (active).

Regarding `COc1ccc(/C=N\NC(=O)c2ccc3nc(-c4ccc(Br)cc4)[nH]c3c2)cc1`, the growth is 13.6% (inactive).

As for `O=C(O)c1ccc(-n2cc(CNc3ccc(Cl)cc3)c(-c3ccc(F)cc3)n2)cc1`, the growth was 92.4% (inactive).

In the case of `COc1cc(/C=N/n2cnc3oc(-c4ccccc4)cc3c2=N)cc(CN2CCCC2)c1O`, the growth was -22.2% (active).

For `CCOC(=O)c1c(NCC(=O)Nc2cccc(Cl)c2)sc2c1CCCC2`, the growth is 87.7% (inactive).

With `Cc1ccc(-c2csc(N/N=C/c3nc4ccccc4n3C3CC3)n2)cc1`, the growth was 18.9% (inactive).

Turning to `C#C[C@]1(O)CC[C@H]2[C@@H]3CC=C4c5sc(Nc6cccc(C)n6)nc5CC[C@]4(C)[C@H]3CC[C@@]21C`, the growth was 39% (inactive).

These data come from PubChem BioAssay (NCI).
